# The supplement of paper PMC12494721
# Where a name gives a salt, the structure may show the parent alone.
# What was measured:
# Details in all cases: incubation time: 27 h, anaerobic, 37 °C;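 for the amine columns active = adjusted P below 0.05 in both replicates with a change the same way and a mean fold change under 0.8 or over 1.25; inactive = the rest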
# [1] = test system: Clostridium sporogenes DSM 1664; assay: growth (OD595) fold change vs plate DMSO controls (fold change (ratio)); higher = more growth
# Procedure, shortened: (§1)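 To obtain OD, 595 nm absorbance readings were blank-subtracted, corrected for compound background using 20 µM compound solutions in water, and multiplied by a calibration factor of 5. They came from 96-well mGAM cultures grown anaerobically for 27 h at 37 °C and shaken before reading. Growth is the fold change relative to the median of plate DMSO controls. Two biological replicates were averaged, and fold changes above 1.5 were set to NA.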
# Escherichia coli IAI1 [2] = assay: as above
# Procedure, shortened: as §1
# [3] = test system: Klebsiella aerogenes DSM 30053; assay: as above
# Procedure, shortened: as §1
# [4] = test system: Ruminococcus gnavus DSM 108212; assay: as above
# Procedure, shortened: as §1
# [5] = test system: Klebsiella aerogenes DSM 30053; assay: fold change of Histamine concentration vs plate DMSO controls (fold change (ratio)); higher = more amine produced, active = hit call of the paper (significant change in both replicates, either direction)
# Procedure, shortened: (§2)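 In 80 µL wells, cultures of four gut bacterial strains in mGAM started at OD 0.1 before a 1:1 dilution and grew anaerobically at 37 °C for 27 h. Compounds were added to 20 µM final, except sweeteners at 50 µM final. After extraction of whole cultures with cold acetonitrile/methanol plus 0.1% formic acid and centrifugation, amines were measured by LC–triple-quadrupole MS in dynamic MRM mode against external calibration curves, with within-batch drift correction. Values give fold change over DMSO controls on the same plate, averaged across 2 biological replicates.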
# [6] = test system: Clostridium sporogenes DSM 1664; assay: fold change of Tryptamine concentration vs plate DMSO controls (fold change (ratio)); higher = more amine produced, active = hit call of the paper (significant change in both replicates, either direction)
# Procedure, shortened: as §2
# [7] = test system: Ruminococcus gnavus DSM 108212; assay: as above
# Procedure, shortened: as §2
# Escherichia coli IAI1 [8] = assay: fold change of Putrescine concentration vs plate DMSO controls (fold change (ratio)); higher = more amine produced, active = hit call of the paper (significant change in both replicates, either direction)
# Procedure, shortened: as §2
# [9] = test system: Klebsiella aerogenes DSM 30053; assay: as above
# Procedure, shortened: as §2
# Escherichia coli IAI1 [10] = assay: fold change of Cadaverine concentration vs plate DMSO controls (fold change (ratio)); higher = more amine produced, active = hit call of the paper (significant change in both replicates, either direction)
# Procedure, shortened: as §2
# [11] = test system: Klebsiella aerogenes DSM 30053; assay: as above
# Procedure, shortened: as §2
# [12] = test system: Ruminococcus gnavus DSM 108212; assay: fold change of 2-Phenylethylamine concentration vs plate DMSO controls (fold change (ratio)); higher = more amine produced, active = hit call of the paper (significant change in both replicates, either direction)
# Procedure, shortened: as §2
SMILES,growth [1],growth (Escherichia coli IAI1 [2]),growth [3],growth [4],fold change of Histamine concentration [5],fold change of Tryptamine concentration [6],fold change of Tryptamine concentration [7],fold change of Putrescine concentration (Escherichia coli IAI1 [8]),fold change of Putrescine concentration [9],fold change of Cadaverine concentration (Escherichia coli IAI1 [10]),fold change of Cadaverine concentration [11],fold change of 2-Phenylethylamine concentration [12]
C[C@@H](CN1CC(=O)NC(=O)C1)N1CC(=O)NC(=O)C1 [Dexrazoxane hydrochloride] (20 µM),1.26,1.01,1.05,0.949,1.01 (inactive),0.997 (inactive),1.03 (inactive),0.979 (inactive),1.02 (inactive),0.988 (inactive),1.01 (inactive),1.02 (inactive)
COC(=O)[C@H](Cc1ccccc1)NC(=O)[C@@H](N)CC(=O)O [Aspartame] (50 µM),1.05,0.921,0.997,1.01,1.03 (inactive),0.944 (inactive),1.01 (inactive),0.968 (inactive),1.01 (inactive),1.04 (inactive),0.99 (inactive),1.04 (inactive)
CO[C@@H]1[C@@H](O[C@@H]2O[C@H](C)[C@@H](O[C@H]3C[C@@](C)(O)[C@@H](O)[C@H](C)O3)[C@H](N(C)C)[C@H]2O)[C@@H](CC=O)C[C@@H](C)[C@@H](O[C@H]2CC[C@H](N(C)C)[C@@H](C)O2)/C=C/C=C/C[C@@H](C)OC(=O)C[C@H]1OC(C)=O [Acetyl spiramycin] (20 µM),0.00073,1.03,0.958,0.154,0.621 (active),0.0194 (active),0.153 (active),0.875 (inactive),1.03 (inactive),0.989 (inactive),1.03 (inactive),0.156 (active)
COC(=O)Nc1nc2cc(C(=O)c3cccs3)ccc2[nH]1 [Nocodazole] (20 µM),0.969,1.01,1.02,1.05,0.98 (inactive),0.968 (inactive),0.999 (inactive),0.977 (inactive),1 (inactive),0.996 (inactive),1.03 (inactive),1.03 (inactive)
COc1cc([C@@H]2c3cc4c(cc3[C@@H](O[C@@H]3O[C@@H]5CO[C@@H](C)O[C@H]5[C@H](O)[C@H]3O)[C@H]3COC(=O)[C@H]23)OCO4)cc(OC)c1O [Etoposide] (20 µM),0.285,1.05,1.2,0.101,0.858 (inactive),0.403 (active),0.248 (active),1.08 (inactive),0.982 (inactive),0.966 (inactive),1.03 (inactive),0.236 (active)
O=C1CC[C@@H](C(=O)N2CSC[C@H]2C(=O)O)N1 [Pidotimod] (20 µM),1.31,0.987,1.02,1.09,0.983 (inactive),0.982 (inactive),1.02 (inactive),0.979 (inactive),0.992 (inactive),1.01 (inactive),0.999 (inactive),1.04 (inactive)
CC=C(C)C(=O)OC1C(OC(C)=O)C2(CO)C(O)CC3(C)C(=CCC4C5(C)CCC(OC6OC(C(=O)O)C(OC7OC(CO)C(O)C(O)C7O)C(O)C6OC6OC(CO)C(O)C(O)C6O)C(C)(CO)C5CCC43C)C2CC1(C)C (stereo not drawn) [Beta-Escin] (20 µM),0.94,1,1.01,1.01,1.01 (inactive),0.988 (inactive),0.982 (inactive),0.986 (inactive),0.994 (inactive),1.01 (inactive),1 (inactive),0.953 (inactive)
COc1cc2ncnc(Nc3ccc(F)c(Cl)c3)c2cc1OCCCN1CCOCC1 [Gefitinib] (20 µM),1.1,1.04,0.991,1.18,0.983 (inactive),1.06 (inactive),0.993 (inactive),1.14 (inactive),0.997 (inactive),1.02 (inactive),1.02 (inactive),1.1 (inactive)
CO[C@@]1(NC(=O)Cc2cccs2)C(=O)N2C(C(=O)O)=C(COC(N)=O)CS[C@@H]21 [Cefoxitin sodium salt] (20 µM),0,0.00646,1.45,0,1.21 (inactive),0.0449 (active),0.0768 (active),0.153 (active),1.09 (inactive),0.623 (active),1.11 (inactive),0.0566 (active)
CC(COc1ccccc1)NC(C)C(O)c1ccc(O)cc1 (centres undefined) [Isoxsuprine hydrochloride] (20 µM),1.07,1,1,1.01,0.819 (inactive),1.05 (inactive),0.977 (inactive),1.05 (inactive),1 (inactive),0.927 (inactive),1.03 (inactive),0.966 (inactive)
NS(=O)(=O)c1cc2c(cc1Cl)NC(C(Cl)Cl)NS2(=O)=O (centres undefined) [Trichlormethiazide] (20 µM),1.14,1.08,1.01,1.07,1.05 (inactive),1.05 (inactive),1.03 (inactive),1.11 (inactive),1.02 (inactive),1.03 (inactive),0.984 (inactive),1.01 (inactive)
CC1(C)S[C@@H]2[C@H](NC(=O)[C@H](N)c3ccccc3)C(=O)N2[C@H]1C(=O)OC1OC(=O)c2ccccc21 (some centres undefined) [Talampicillin hydrochloride] (20 µM),0,0.00609,0.378,0.146,0.797 (active),0.0102 (active),0.0823 (active),0.252 (active),0.971 (inactive),0.867 (inactive),1.13 (inactive),0.0586 (active)
COCC1=C(C(=O)OC(C)OC(=O)OC(C)C)N2C(=O)[C@@H](NC(=O)/C(=N\OC)c3csc(N)n3)[C@H]2SC1 (some centres undefined) [Cefpodoxime proxetil] (20 µM),1.05,1.01,1.04,1.18,1.06 (inactive),0.946 (inactive),0.622 (inactive),0.972 (inactive),1.03 (inactive),1.43 (active),0.986 (inactive),0.605 (inactive)
CC1(C)S[C@@H]2[C@H](NC(=O)Cc3ccccc3)C(=O)N2[C@H]1C(=O)O [Benzylpenicillin sodium] (20 µM),0,1.19,1.1,0,1.06 (inactive),0.05 (active),0.0412 (active),1.09 (inactive),1.04 (inactive),1.56 (active),1.03 (inactive),0.0471 (active)
Cc1ccc(C(=O)c2ccc(CC(=O)O)n2C)cc1 [Tolmetin sodium salt dihydrate] (20 µM),1.12,0.976,1.01,0.976,1.05 (inactive),1 (inactive),0.958 (inactive),0.949 (inactive),1.01 (inactive),1 (inactive),1 (inactive),0.913 (inactive)
Clc1ccc(C(c2ccccc2Cl)C(Cl)Cl)cc1 (centres undefined) [Mitotane] (20 µM),1.01,1.04,1.03,1.34,1.01 (inactive),0.997 (inactive),1.01 (inactive),1.03 (inactive),1 (inactive),1.03 (inactive),1.01 (inactive),1.03 (inactive)
CCCNC(C)C(=O)Nc1ccccc1C (centres undefined) [Prilocaine hydrochloride] (20 µM),0.947,0.973,1.02,0.708,1.07 (inactive),0.934 (inactive),1.02 (inactive),1.01 (inactive),1.02 (inactive),0.993 (inactive),0.988 (inactive),1 (inactive)
NC(=O)NS(=O)(=O)c1ccc(N)cc1 [Sulfacarbamide] (20 µM),0.977,1.02,0.993,0.94,1.04 (inactive),0.967 (inactive),1 (inactive),1.01 (inactive),1.02 (inactive),1 (inactive),1.01 (inactive),0.972 (inactive)
CCCCc1ncc(/C=C(\Cc2cccs2)C(=O)O)n1Cc1ccc(C(=O)O)cc1 [Eprosartan mesylate] (20 µM),1.06,1.06,1.16,0.916,0.882 (inactive),1.08 (inactive),0.998 (inactive),0.975 (inactive),1 (inactive),0.963 (inactive),1.03 (inactive),1.02 (inactive)
Nc1ccccc1S(N)(=O)=O [o-Sulfanilamide] (20 µM),0.883,1.01,1.01,1,1.02 (inactive),0.958 (inactive),0.928 (inactive),1.03 (inactive),1.01 (inactive),1 (inactive),1 (inactive),0.905 (inactive)
CCc1oc2ccccc2c1C(=O)c1cc(Br)c(O)c(Br)c1 [Benzbromarone] (20 µM),0.813,0.959,0.986,0.873,0.958 (inactive),0.706 (active),0.722 (active),0.989 (inactive),0.994 (inactive),1.04 (inactive),0.998 (inactive),0.763 (active)
NC1CCN(c2nc3c(cc2F)c(=O)c(C(=O)O)cn3-c2ccc(F)cc2F)C1 (centres undefined) [Tosufloxacin hydrochloride] (20 µM),0.0344,0.0566,0.173,1.45,0.0712 (active),0.0441 (active),0.532 (active),0.811 (inactive),0.642 (active),0.192 (active),0.978 (inactive),0.615 (active)
